Measured values taken from the supplement of paper PMC10849652.
Targets with a hit are over-represented here; the source holds about 8,800 in all. About 0.5% of all pairs of compound and target were hits.

compound: CN1CC[C@H](c2c(O)cc(O)c3c(=O)cc(-c4ccccc4Cl)oc23)[C@H](O)C1 [alvocidib]; assay: log2 fold change, soluble protein after heating vs DMSO (PISA); higher = thermal stabilisation; K562 lysate, 10 uM; active = over 0.2 and 3.5 SD of the protein, either way, in both replicates (recomputed)
Procedure, shortened: (§1)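 K562 pellets were dounce-homogenised in PBS pH 7.4 containing 1 mM MgCl2, and the crude extract, at 1 mg/mL protein, was exposed to 10 μM compound for 30 min. Aliquots were heated for 3 min across 48°C-58°C, pooled, brought to 0.5% NP-40 at 4°C and spun at 21,000xg for 90 min, with the supernatant taken as soluble protein. TMTpro 16plex LC-MS/MS with equalised channel sums quantified that protein. Values are log-two fold changes in thermal stability relative to solvent controls, taken from duplicates.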

UniProt Q8NEC7, sequence (Q8NEC7 whole entry, looked up): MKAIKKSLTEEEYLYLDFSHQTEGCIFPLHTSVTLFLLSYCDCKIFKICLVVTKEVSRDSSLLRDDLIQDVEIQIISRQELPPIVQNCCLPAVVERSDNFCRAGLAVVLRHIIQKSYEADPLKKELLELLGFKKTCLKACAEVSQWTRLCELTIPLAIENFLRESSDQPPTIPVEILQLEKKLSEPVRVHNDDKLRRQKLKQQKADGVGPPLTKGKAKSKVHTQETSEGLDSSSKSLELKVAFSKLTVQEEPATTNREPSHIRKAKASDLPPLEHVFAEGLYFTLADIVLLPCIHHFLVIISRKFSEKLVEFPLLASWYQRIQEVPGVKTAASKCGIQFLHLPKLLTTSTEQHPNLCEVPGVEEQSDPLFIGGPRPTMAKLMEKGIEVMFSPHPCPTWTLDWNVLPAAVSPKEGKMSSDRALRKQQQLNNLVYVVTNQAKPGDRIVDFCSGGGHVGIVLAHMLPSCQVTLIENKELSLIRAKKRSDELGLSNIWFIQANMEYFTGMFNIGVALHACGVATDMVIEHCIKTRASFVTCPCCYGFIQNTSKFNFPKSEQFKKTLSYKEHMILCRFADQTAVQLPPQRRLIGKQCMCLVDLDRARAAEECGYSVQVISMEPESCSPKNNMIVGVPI
UniProt Q8N201, sequence (Q8N201 whole entry, looked up): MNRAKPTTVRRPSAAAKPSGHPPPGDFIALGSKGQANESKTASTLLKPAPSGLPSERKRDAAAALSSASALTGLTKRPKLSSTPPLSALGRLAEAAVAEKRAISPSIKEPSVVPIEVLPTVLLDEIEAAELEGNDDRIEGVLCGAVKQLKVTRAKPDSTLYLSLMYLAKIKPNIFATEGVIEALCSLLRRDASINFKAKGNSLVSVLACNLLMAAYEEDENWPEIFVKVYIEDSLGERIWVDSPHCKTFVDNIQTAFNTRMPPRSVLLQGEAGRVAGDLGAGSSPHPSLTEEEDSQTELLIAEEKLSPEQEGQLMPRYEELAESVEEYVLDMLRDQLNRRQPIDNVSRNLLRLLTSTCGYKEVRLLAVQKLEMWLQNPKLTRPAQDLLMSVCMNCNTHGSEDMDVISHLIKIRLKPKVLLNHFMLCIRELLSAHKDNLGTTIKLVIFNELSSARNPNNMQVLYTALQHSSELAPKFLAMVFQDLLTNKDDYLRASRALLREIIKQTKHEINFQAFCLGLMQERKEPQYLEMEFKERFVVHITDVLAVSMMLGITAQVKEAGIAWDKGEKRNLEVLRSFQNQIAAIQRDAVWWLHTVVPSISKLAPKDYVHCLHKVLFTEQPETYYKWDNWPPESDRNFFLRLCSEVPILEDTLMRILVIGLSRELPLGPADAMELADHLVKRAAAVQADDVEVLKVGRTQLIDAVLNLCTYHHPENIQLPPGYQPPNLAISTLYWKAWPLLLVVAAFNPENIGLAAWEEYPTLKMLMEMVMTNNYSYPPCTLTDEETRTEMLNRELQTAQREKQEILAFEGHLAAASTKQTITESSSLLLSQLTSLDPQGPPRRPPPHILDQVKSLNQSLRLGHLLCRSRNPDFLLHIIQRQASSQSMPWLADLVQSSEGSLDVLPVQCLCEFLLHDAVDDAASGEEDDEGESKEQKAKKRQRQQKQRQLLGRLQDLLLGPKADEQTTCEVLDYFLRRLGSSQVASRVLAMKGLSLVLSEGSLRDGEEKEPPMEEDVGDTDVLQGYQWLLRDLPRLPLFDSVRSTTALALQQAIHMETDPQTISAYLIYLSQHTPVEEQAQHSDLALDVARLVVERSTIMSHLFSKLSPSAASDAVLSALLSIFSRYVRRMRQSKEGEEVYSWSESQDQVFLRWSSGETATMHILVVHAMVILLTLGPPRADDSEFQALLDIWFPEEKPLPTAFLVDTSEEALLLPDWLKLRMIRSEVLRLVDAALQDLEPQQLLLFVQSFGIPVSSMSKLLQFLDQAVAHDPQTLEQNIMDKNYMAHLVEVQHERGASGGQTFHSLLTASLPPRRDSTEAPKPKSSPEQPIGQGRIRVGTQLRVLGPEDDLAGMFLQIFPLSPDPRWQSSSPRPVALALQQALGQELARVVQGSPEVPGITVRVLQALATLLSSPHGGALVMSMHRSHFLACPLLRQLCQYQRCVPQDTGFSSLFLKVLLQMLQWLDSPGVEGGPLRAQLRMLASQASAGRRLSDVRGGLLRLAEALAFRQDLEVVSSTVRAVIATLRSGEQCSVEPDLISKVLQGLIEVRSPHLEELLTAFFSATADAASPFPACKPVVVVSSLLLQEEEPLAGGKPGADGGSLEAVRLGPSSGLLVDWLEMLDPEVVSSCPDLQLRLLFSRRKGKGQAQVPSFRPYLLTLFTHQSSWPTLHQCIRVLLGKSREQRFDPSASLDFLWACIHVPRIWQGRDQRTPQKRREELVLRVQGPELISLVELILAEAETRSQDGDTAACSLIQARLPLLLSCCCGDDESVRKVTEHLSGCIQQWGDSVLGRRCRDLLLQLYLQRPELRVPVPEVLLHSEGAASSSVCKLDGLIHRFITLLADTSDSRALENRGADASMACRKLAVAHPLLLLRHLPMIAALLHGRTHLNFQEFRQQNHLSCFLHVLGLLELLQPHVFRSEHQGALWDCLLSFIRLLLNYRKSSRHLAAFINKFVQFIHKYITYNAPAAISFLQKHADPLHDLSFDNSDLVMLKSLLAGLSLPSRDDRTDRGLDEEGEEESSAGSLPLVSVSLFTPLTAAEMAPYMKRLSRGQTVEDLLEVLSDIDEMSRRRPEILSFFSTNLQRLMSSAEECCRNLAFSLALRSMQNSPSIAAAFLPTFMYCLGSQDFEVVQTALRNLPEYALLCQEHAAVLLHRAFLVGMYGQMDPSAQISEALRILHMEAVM
UniProt Q99714, sequence (Q99714 whole entry, looked up): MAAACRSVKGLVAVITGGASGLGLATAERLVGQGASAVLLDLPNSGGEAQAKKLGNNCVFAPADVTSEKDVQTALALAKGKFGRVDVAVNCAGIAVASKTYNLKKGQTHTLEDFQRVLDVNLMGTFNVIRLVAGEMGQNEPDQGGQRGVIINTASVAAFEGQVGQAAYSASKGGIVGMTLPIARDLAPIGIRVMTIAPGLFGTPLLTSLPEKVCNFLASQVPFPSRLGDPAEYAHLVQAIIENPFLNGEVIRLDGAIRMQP
UniProt Q96AB3, sequence (Q96AB3 whole entry, looked up): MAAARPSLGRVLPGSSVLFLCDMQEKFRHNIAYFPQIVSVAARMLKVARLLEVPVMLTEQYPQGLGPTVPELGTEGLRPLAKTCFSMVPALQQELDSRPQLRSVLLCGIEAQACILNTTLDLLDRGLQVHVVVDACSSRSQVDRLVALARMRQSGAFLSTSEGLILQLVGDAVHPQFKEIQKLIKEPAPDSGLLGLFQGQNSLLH
UniProt P52789, sequence (P52789 whole entry, looked up): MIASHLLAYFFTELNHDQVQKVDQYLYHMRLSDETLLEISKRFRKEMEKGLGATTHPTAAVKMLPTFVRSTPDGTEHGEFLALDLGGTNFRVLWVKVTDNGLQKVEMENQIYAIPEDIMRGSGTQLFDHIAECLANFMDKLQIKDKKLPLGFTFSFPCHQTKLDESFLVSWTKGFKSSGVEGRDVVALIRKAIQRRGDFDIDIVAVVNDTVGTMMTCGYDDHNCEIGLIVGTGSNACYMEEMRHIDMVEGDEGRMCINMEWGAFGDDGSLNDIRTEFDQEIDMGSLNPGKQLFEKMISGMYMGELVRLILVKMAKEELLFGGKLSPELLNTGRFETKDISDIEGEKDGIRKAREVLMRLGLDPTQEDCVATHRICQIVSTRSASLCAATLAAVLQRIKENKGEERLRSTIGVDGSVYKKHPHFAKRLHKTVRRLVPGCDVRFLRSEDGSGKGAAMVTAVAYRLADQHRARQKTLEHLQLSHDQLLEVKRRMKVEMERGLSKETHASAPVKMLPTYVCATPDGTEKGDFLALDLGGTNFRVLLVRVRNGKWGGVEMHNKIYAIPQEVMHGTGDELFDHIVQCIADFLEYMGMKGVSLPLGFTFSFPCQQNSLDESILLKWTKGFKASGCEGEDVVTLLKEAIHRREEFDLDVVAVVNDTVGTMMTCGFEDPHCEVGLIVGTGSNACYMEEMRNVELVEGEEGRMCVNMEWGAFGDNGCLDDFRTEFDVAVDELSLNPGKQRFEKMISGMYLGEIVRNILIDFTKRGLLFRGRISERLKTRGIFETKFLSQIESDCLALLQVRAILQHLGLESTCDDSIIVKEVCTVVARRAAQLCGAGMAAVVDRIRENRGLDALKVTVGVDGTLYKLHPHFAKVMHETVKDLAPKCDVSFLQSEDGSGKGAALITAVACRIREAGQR
UniProt P11142, sequence (P11142 whole entry, looked up): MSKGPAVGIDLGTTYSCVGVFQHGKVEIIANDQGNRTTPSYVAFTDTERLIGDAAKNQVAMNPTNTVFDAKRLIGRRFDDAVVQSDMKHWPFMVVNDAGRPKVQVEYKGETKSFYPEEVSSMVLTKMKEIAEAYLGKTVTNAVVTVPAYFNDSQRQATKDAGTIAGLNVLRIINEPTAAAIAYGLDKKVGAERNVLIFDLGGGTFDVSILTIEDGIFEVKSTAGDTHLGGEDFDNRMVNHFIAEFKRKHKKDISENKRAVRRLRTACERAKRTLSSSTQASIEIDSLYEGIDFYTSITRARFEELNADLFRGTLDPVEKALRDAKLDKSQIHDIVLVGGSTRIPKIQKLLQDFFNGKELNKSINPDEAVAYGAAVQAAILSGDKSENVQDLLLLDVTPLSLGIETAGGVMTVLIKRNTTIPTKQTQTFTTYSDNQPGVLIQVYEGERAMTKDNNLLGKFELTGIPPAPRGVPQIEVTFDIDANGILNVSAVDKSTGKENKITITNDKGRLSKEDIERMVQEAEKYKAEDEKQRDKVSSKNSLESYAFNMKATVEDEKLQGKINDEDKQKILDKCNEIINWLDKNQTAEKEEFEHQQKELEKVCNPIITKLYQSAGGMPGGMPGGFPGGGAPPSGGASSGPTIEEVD
UniProt Q03013, sequence (Q03013 whole entry, looked up): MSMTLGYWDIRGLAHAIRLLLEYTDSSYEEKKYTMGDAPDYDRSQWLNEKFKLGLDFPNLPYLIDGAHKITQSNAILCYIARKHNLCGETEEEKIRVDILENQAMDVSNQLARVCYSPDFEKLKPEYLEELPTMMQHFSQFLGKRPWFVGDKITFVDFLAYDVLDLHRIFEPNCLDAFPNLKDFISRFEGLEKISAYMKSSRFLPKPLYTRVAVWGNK

Row | Target | log2 fold change
1 | GTF2H4 (UniProt Q92759) | 0.005 (inactive)
2 | GSTZ1 (UniProt G3V4T6) | -0.016 (inactive)
3 | HDAC2 (UniProt Q92769) | -0.01 (inactive)
4 | HEATR6 (UniProt Q6AI08) | 0.03 (inactive)
5 | H4C1 (UniProt P62805) | -0.101 (inactive)
6 | HECTD3 (UniProt Q5T447) | 0.007 (inactive)
7 | KCT2 (UniProt Q8NC54) | -0.137 (inactive)
8 | GPX4 (UniProt P36969) | 0.031 (inactive)
9 | IARS2 (UniProt Q9NSE4) | 0.072 (inactive)
10 | GTF2H1 (UniProt P32780) | -0.053 (inactive)
11 | GSTM4 (UniProt Q03013) | 0.006 (inactive)
12 | IMPACT (UniProt Q9P2X3) | 0.002 (inactive)
13 | IGF2BP2 (UniProt Q9Y6M1) | 0.016 (inactive)
14 | GON4L (UniProt Q3T8J9) | 0.019 (inactive)
15 | HK1 isoform 2 (UniProt P19367) | -0.001 (inactive)
16 | GTF2I (UniProt P78347) | 0.05 (inactive)
17 | KEAP1 (UniProt Q14145) | -0.024 (inactive)
18 | ISOC2 (UniProt Q96AB3) | 0.004 (inactive)

Row | Target | log2 fold change
19 | HSD17B10 (UniProt Q99714) | -0.02 (inactive)
20 | IRAK4 (UniProt Q9NWZ3) | 0.01 (inactive)
21 | IMMT (UniProt Q16891) | 0.031 (inactive)
22 | IARS (UniProt P41252) | 0.006 (inactive)
23 | IMPDH2 (UniProt P12268) | 0.026 (inactive)
24 | GNE isoform 2 (UniProt Q9Y223) | 0.028 (inactive)
25 | GTPBP2 (UniProt Q9BX10) | -0.001 (inactive)
26 | HSPB1 (UniProt P04792) | 0.003 (inactive)
27 | INTS1 (UniProt Q8N201) | 0.009 (inactive)
28 | HSPA8 (UniProt P11142) | 0.005 (inactive)
29 | HAUS3 (UniProt Q68CZ6) | -0.022 (inactive)
30 | GRB10 (UniProt Q13322) | -0.061 (inactive)
31 | HARS (UniProt P12081) | 0 (inactive)
32 | GMIP (UniProt Q9P107) | -0.078 (inactive)
33 | HK2 (UniProt P52789) | 0.006 (inactive)
34 | IRAK1 (UniProt P51617) | -0.104 (inactive)
35 | GSTCD (UniProt Q8NEC7) | 0.03 (inactive)
36 | HDAC3 (UniProt O15379) | 0.005 (inactive)

compound: CN1CCc2c(c3ccccc3n2Cc2ccc(C(=O)NO)cc2)C1 [Tubastatin A]; assay: as above
Procedure, shortened: as §1

Row | Target | log2 fold change
37 | GTF2H4 (UniProt Q92759) | -0.069 (inactive)
38 | GSTZ1 (UniProt G3V4T6) | 0.018 (inactive)
39 | HDAC2 (UniProt Q92769) | -0.012 (inactive)
40 | HEATR6 (UniProt Q6AI08) | -0.1 (inactive)
41 | H4C1 (UniProt P62805) | 0.373 (active)
42 | HECTD3 (UniProt Q5T447) | -0.047 (inactive)
43 | KCT2 (UniProt Q8NC54) | 0.029 (inactive)
44 | GPX4 (UniProt P36969) | -0.099 (inactive)
45 | IARS2 (UniProt Q9NSE4) | 0.021 (inactive)
46 | GTF2H1 (UniProt P32780) | -0.023 (inactive)
47 | GSTM4 (UniProt Q03013) | -0.012 (inactive)
48 | IMPACT (UniProt Q9P2X3) | -0.04 (inactive)
49 | IGF2BP2 (UniProt Q9Y6M1) | -0.124 (inactive)
50 | GON4L (UniProt Q3T8J9) | -0.114 (inactive)
51 | HK1 isoform 2 (UniProt P19367) | -0.038 (inactive)
52 | GTF2I (UniProt P78347) | -0.096 (inactive)
53 | KEAP1 (UniProt Q14145) | -0.019 (inactive)
54 | ISOC2 (UniProt Q96AB3) | -0.017 (inactive)

Row | Target | log2 fold change
55 | HSD17B10 (UniProt Q99714) | -0.077 (inactive)
56 | IRAK4 (UniProt Q9NWZ3) | -0.083 (inactive)
57 | IMMT (UniProt Q16891) | -0.079 (inactive)
58 | IARS (UniProt P41252) | -0.134 (inactive)
59 | IMPDH2 (UniProt P12268) | -0.226 (active)
60 | GNE isoform 2 (UniProt Q9Y223) | -0.12 (inactive)
61 | GTPBP2 (UniProt Q9BX10) | -0.045 (inactive)
62 | HSPB1 (UniProt P04792) | -0.023 (inactive)
63 | INTS1 (UniProt Q8N201) | -0.028 (inactive)
64 | HSPA8 (UniProt P11142) | 0.056 (inactive)
65 | HAUS3 (UniProt Q68CZ6) | -0.159 (inactive)
66 | GRB10 (UniProt Q13322) | -0.226 (inactive)
67 | HARS (UniProt P12081) | 0.001 (inactive)
68 | GMIP (UniProt Q9P107) | -0.139 (inactive)
69 | HK2 (UniProt P52789) | -0.17 (inactive)
70 | IRAK1 (UniProt P51617) | -0.038 (inactive)
71 | GSTCD (UniProt Q8NEC7) | -0.13 (inactive)
72 | HDAC3 (UniProt O15379) | -0.039 (inactive)
